pAkt inh: HTS Assay for Inhibitors of Akt Phophorylation: Primary Screen | Neuro2A IGF-stimulated pAkt S473 HTRF, 20 min; hits give low values | activity change, % for hits at 50 µM | 360,000 tested, 0.32% active | AID 651550, 2012; in the data active means activity change below about -80%; inconclusive means mostly about -51% to -80%; further: on the % scale 0 is the no-effect control and ±100 the full control effect
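Neuro2A cells in DMEM with 0.5% FBS, overnight at 37 deg C, given compound at single 50 µM final, then IGF (6 nM final) for 20 min at 37 deg C. Lysed; phospho-Akt Ser473 by HTRF after 24 h, 665/615 ratio.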
MmCpn inh: Inhibitors of TCP-1 ring complex (TRiC) of Methanococcus maripaludis (MmCpn): qHTS | Potency, µM (doses to about 76.9 µM), without a hit: at the top dose activity, negative = inhibition, actives largely listed as inhibitors | AID 504842, 2011 | Chaperonin Mm-Cpn (Methanococcus maripaludis) | purified Mm-Cpn ATPase, ADP Transcreener TR-FRET | 330,000 tested, 0.031% active; further: potency means the concentration at half of the fitted maximal effect; on the % scale 0 is the no-effect control and ±100 the full control effect; nearly all actives have a fitted effect of over 80% in size
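Reaction buffer contained 30 mM Tris pH 7.4, 100 mM KCl, 5 mM MgCl2 and 1 mM DTT. Mm-CPN (25 nM final) hydrolysed 10 uM ATP over 30 min at 37°C; ADP was read by HTRF.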
mIDH1 inhibitor: qHTS for Inhibitors of mutant isocitrate dehydrogenase 1 (IDH1): qHTS. Isocitrate dehydrogenase [NADP] cytoplasmic (Homo sapiens), O75874. IDH1-R132H enzyme, NADPH consumption, diaphorase/resazurin fluorescence. Potency, µM (highest dose often 76.6 µM), inactives show at the highest dose activity change, negative = inhibition, most hits filed as inhibitors. 390,000 tested, 0.093% active. AID 602179, 2012; further: potency means the concentration at half of the fitted maximal effect; on the % scale 0 is the no-effect control and ±100 the full control effect; nearly all actives have a fitted effect of over 65% in size
Target sequence (O75874 whole entry R132H, stated change not applied): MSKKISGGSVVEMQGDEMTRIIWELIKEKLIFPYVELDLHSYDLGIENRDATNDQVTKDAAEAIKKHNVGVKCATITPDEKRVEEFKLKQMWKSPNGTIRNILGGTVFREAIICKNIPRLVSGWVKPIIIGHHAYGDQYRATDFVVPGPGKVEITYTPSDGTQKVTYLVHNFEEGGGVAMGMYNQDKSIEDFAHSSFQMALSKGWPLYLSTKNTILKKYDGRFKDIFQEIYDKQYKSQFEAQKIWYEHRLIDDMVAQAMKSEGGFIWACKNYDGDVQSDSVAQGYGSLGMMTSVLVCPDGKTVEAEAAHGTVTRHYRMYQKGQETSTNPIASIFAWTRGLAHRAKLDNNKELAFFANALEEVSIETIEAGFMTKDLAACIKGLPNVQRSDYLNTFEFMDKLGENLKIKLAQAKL
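IDH1-R132H (0.5 ug/mL dispensed) in pH 7.5 Tris buffer was preincubated 30 min with compound, then given a substrate mix of 0.016 mM NADPH and 2 mM alpha-KG for 80 min at room temperature; remaining NADPH was read by diaphorase/resazurin fluorescence.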
GLS inh: qHTS for Inhibitors of Glutaminase (GLS); Glutaminase kidney isoform, mitochondrial (Homo sapiens), O94925; GLS enzymatic activity, qHTS titration; Potency, µM (doses to about 45.5 µM), for inactives: at the top dose activity change, negative = inhibition, most hits filed as inhibitors; 410,000 tested, 0.21% active; AID 624170, 2012; further: potency means the concentration at half of the fitted maximal effect; on the % scale 0 is the no-effect control and ±100 the full control effect
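hKGA in 45 mM KH2PO4 pH 8.2, 0.02% Tween-20 with pin-transferred compounds; 1 mM L-glutamine (stock) plus glutamate oxidase/HRP/Amplex Red coupling added. Fluorescence read initially and after 30 min at RT.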
CCT chaperon mod: High-Throughput Screening for Modulators of Cytosolic Chaperonin Activity. purified chaperonin ATPase assay, HTRF ADP detection, 30 min. activity change, % (no concentration beside the values), hits read low. 360,000 tested, 0.3% active; in the data active means activity change below about -30%; further: on the % scale 0 is the no-effect control and ±100 the full control effect
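Nucleotide hydrolysis assay: TRiC at 20–40 nM final (set by batch activity) with 10 uM ATP, 30 min at 37 °C, in presence of 76 uM compound. Detection by competitive ADP HTRF, 30 min ambient.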
Glioma ERSR ind: qHTS for Inducers of the Endoplasmic Reticulum Stress Response (ERSR) in Human Glioma: qHTS; Potency, µM, without a hit: top-dose activation, usual class: activators; 420,000 tested, 0.02% active; U87-MG GRP78 promoter luciferase reporter, 16 h; further: potency means the concentration at half of the fitted maximal effect; series mostly up to about 76 µM; % of control where 0% means no effect; nearly all actives have a fitted effect of over 35% in size
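Stably transfected U87-MG human glioma cells carrying a GRP78-based luminescent sensor were seeded at 1000 cells/well, pin-dosed with compounds and incubated 16 h. Luciferase reagent was then added, and end-point luminescence was read after 10 min at room temperature.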
IDH1 autofl: qHTS for Inhibitors of mutant isocitrate dehydrogenase 1 (IDH1): Cherrypicks Autofluorescence Interference; shares compounds with mIDH1 inhibitor; Resorufin detection reagent fluorescence interference, cell-free; inhibition of signal, % at 51.2 µM; 750 tested, under 10 active; AID 623980, 2012;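 further: 0% = wells with normal resorufin and full inhibition = wells lacking resorufin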
WT IDH1 inh: qHTS for Inhibitors of mutant isocitrate dehydrogenase 1 (IDH1): Cherrypicks in WT IDH1; shares compounds with mIDH1 inhibitor; WT IDH1 enzyme, NADPH diaphorase/resazurin fluorescence; Potency, µM (series often up to 115 µM), for the others: at the top dose activity change, negative = inhibition, usual class: inhibitors; 750 tested, 9% active; AID 623995, 2012;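 further: potency means the concentration at half of the fitted maximal effect; 0% = full WT IDH1 enzyme control and full inhibition = no enzyme wells; nearly all actives have a fitted effect of over 55% in size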
Target sequence (O75874 whole entry, looked up): as the sequence (O75874 whole entry R132H, stated change not applied) above, with H132R counted along it
IDH1 R132H conf: qHTS for Inhibitors of mutant isocitrate dehydrogenase 1 (IDH1): Confirmation of Cherrypicks. IDH1 R132H enzyme, NADPH diaphorase/resazurin fluorescence. shares compounds with mIDH1 inhibitor. 750 tested, 83% active. AID 624002, 2012. Potency, µM (highest dose often 76.6 µM), for inactives: at the highest dose activity change, negative = inhibition, most hits filed as inhibitors; further: potency means the concentration at half of the fitted maximal effect; nearly all actives have a fitted effect of over 50% in size
The depositor's hits bear a star; i = inactive; ? = inconclusive; · = not tested or not shown. Only some compounds are listed: those with a hit (about 0.85% of all), similar ones and a draw of the others. Unless noted, the call rests on the fitted dose curve; in most records, active means well fitted curve in the direction sought with a large enough effect; inconclusive means small, poorly fitted or top-dose-only effect, or another doubt; inactive means no such curve, though single readings can be large; an effect the other way counts as inactive or inconclusive.

SMILES | pAkt inh | MmCpn inh | mIDH1 inhibitor | GLS inh | CCT chaperon mod | Glioma ERSR ind | IDH1 autofl | WT IDH1 inh | IDH1 R132H conf
CCN(CC)C(=O)c1sc2c(c1C)c(=O)n(-c1ccccc1)c(=O)n2Cc1c(C)cc(C)cc1C | · | · | 39.8µM* | 4.5% | · | -3.5% | -5.5 | -4.8% | 35.5µM*
COc1ccc(N(C(=O)c2snc(C(N)=O)c2N)C(C(=O)NC2CCCC2)c2ccco2)c(OC)c1 (configuration not stated) | i | -2.2% | -21.9% | -10.6% | -3.8 | -4.5% | · | · | ·
CC(C)c1nc(N2CCN(C(=O)c3ccccc3)CC2)c(C#N)c2c1COC(C)(C)C2 | i | 0.8% | ? | -6.2% | 0.8 | -4.9% | 2.3 | -10.3% | 22.4µM*
CC(c1ccccc1)n1c(-c2cccs2)nc2c(c(=O)c3ccccc3n2C)c1=O (configuration not stated) | i | ? | 31.6µM* | -16.1% | -0.4 | 9.3% | 2.5 | 20.1% | 7.94µM*
Cc1cc(NC(=O)CCC(=O)N(c2ccccc2F)C(C(=O)NC2CCCC2)c2ccccc2)no1 (configuration not stated) | i | 0.0% | ? | -10.7% | 0.5 | -4.0% | -4.9 | 3.0% | 25.1µM*
Cc1ccc(N(C(=O)c2snc(C(N)=O)c2N)C(C(=O)NC2CCCC2)c2ccco2)cc1 (configuration not stated) | i | -2.9% | ? | 10.8% | 0.7 | -2.0% | 6.5 | -1.5% | 28.2µM*
Cc1cc(O)c(C(C)C)cc1C1(c2cc(C(C)C)c(O)cc2C)OC(=O)c2ccccc21 | i | -2.1% | 16.5µM* | -1.4% | -1.4 | 0.1% | 0.4 | -6.3% | 15.8µM*
CCOC(=O)C1C(=O)CC(C)(O)C(C(=O)OCC)C1c1ccco1 (configuration not stated) | i | 0.4% | -4.4% | ? | -3.3 | -2.1% | · | · | ·
CC(C)(C)c1c(Cl)c(O)c(-c2ccccc2)c(=O)n1-c1ccccc1 | i | -8.0% | 46.5µM* | -4.2% | 2.1 | 1.2% | -3.0 | ? | ?
COc1ncccc1C(=O)N1CCOc2ccc(C(O)C(c3ccccc3)c3ccccc3)cc2C1 (configuration not stated) | · | · | · | · | · | -4.7% | · | · | ·
CSC1=NC(=O)/C(=C\c2cccc3ccccc23)S1 | i | 1.8% | 58.5µM* | -1.2% | -1.8 | 4.0% | -5.4 | 70.8µM* | 22.4µM*
NC(=O)c1ccc(NC(=O)CSC2=Nc3ccccc3C3CC=NN23)cc1 (configuration not stated) | i | -5.2% | 1.6% | -14.2% | -2.5 | -3.0% | · | · | ·
Cc1ccc(N(C(=O)c2snc(C(N)=O)c2N)C(C(=O)NC2CCCC2)c2ccc(C)o2)cc1 (configuration not stated) | i | -6.9% | ? | 3.1% | -2.2 | -0.4% | -0.6 | 3.0% | 20µM*
O=C(O)/C(=C/c1ccco1)c1ccccc1 | · | -2.7% | · | · | · | · | · | · | ·
COc1ccccc1-c1noc2c1C(=O)N(Cc1cn(-c3ccccc3)nn1)CC2 | i | · | · | -0.7% | 1.1 | -4.9% | · | · | ·
COc1ccc2c(c1)CCc1cnc(-n3ncc(C(=O)N(C)CCc4ccccn4)c3C)nc1-2 | · | · | · | · | · | -0.6% | · | · | ·
COc1ccc(-n2cc(-c3ccccc3)c3c(NC4CCCC4)ncnc32)cc1 | · | · | 31.6µM* | -3.1% | · | -0.4% | 0.1 | -13.9% | 14.1µM*
Cc1ccc(NC2c3ncccc3C(=O)N2Cc2cccs2)cc1 (configuration not stated) | i | ? | 52.1µM* | ? | 0.9 | -1.1% | -2.9 | 1.8% | -21.0%
Cc1c(C#N)c2ncn(CCCN(C)C)c(=O)c2n1-c1ccccc1 | i | -0.2% | 9.1% | 11.0% | 0.4 | -0.1% | · | · | ·
O=C1/C(=C/c2ccncc2)Oc2cc(OS(=O)(=O)c3ccccc3)ccc21 | i | 1.9% | 46.5µM* | ? | 1.4 | -2.8% | -2.4 | ? | 15.8µM*
CCCOc1ccc(C2C(C(=O)c3ccc(C)o3)=C(O)C(=O)N2Cc2ccco2)cc1OCC (configuration not stated) | i | -5.5% | 52.1µM* | 18.4% | 0.3 | 0.4% | -1.5 | 5.5% | ?
Cc1c(C(=O)N2CCN(C)CC2)sc2ncnc(NCC3(c4ccccc4)CCOCC3)c12 | · | · | · | · | · | -2.6% | · | · | ·
CN1N=C(C(=O)N2CCOc3ccc(CN4CCCC(C(=O)c5cccnc5)C4)cc3C2)CCC1=O (configuration not stated) | · | · | · | · | · | -6.7% | · | · | ·
CCC(C)(C)NC(=O)C(c1ccc(C)cc1)N(Cc1ccco1)C(=O)Cn1nnc2ccccc21 (configuration not stated) | i | -0.3% | -14.1% | 7.2% | -1.3 | -1.5% | · | · | ·
